Reference: PubChem BioAssay AID651871 (Sanford-Burnham Center for Chemical Genomics, 2012)

test system: HL-1; test: protection of cardiomyocytes from stress damage, SAR follow-up, cell-based, panel, H9c2 and HL-1, ATP luminescence, set 2 (AID 651871); conditions: H9c2/HL-1 cardiomyocytes, 2-deoxyglucose stress, with 2-deoxyglucose, run 16, at 79 µM (top of the series);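 also: cells exposed to stressor for 2 h before ATP readout; reference of the scale not given here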

SMILES	activity (protection/inhibition) [%]
COc1ccc2c(c1OC)C(=O)N1c3ccccc3C(=O)N(Cc3cccc(Cl)c3Cl)C21 (stereo not drawn)	-9.37
COc1ccc2nc(-c3cc(OC)c(OC)c(OC)c3)cc(C(=O)NCC(=O)Nc3ccc(C(C)=O)cc3)c2c1	84.4
CCOC(=O)c1cccc(NC(=O)CNC(=O)c2cc(-c3cc(OC)c(OC)c(OC)c3)nc3ccccc23)c1	130
